For six molecules, composite z-score and z-score results are on record in PubChem BioAssay.

Molecules are shown by their SMILES. Active and inactive are the calls of the source.

Test [1] can be described thus: binders of probe aFSTL3 on microarray, primary screen, stem cell growth factor project, biochemical, small-molecule microarray, fluorescence 635/667 (AID 1064).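 Further: measures binding of the biotinylated anti-FSTL3 antibody to printed compounds.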 To be noted: higher = more signal.
The nature of test [2]: binders from COS7 lysate, DM2A8 probe, primary screen, torsin A project, cell lysate, small-molecule microarray, fluorescence 635/667 (AID 1065). To be noted: higher = more signal, COS7 lysate expressing mutant human TOR1A.
Test [3] can be described thus: binders of probe aFGF2 on microarray, primary screen, stem cell growth factor project, biochemical, small-molecule microarray, fluorescence 635/667 (AID 1067).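 Further: measures binding of biotinylated aFGF2 protein to printed compounds on slides; z-score merges feature fluorescence and signal-to-noise across triplicate slides.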 To be noted: higher = more signal.
A short description of test [4]: binders of probe aFGF10 on microarray, primary screen, stem cell growth factor project, biochemical, small-molecule microarray, fluorescence 635/667 (AID 1071).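 Further: score merges 667 nm spot intensity and signal to noise from triplicate slides.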 To be noted: higher = more signal.
Test [5] addresses Neurogenic locus notch homolog protein 2 (Homo sapiens) (UniProt Q04721). Put plainly: Notch2 binders on small-molecule microarrays, primary screen, biochemical, small-molecule microarray, 635 nm fluorescence, stem cell growth factors (AID 1073). To be noted: Notch2 binding, higher = more signal.
The target in test [6] is Pro-neuregulin-1, membrane-bound isoform (Homo sapiens) (UniProt Q02297). Description: NRG1 binders on small-molecule microarrays, primary screen, psychiatric disease protein project, biochemical, small-molecule microarray, fluorescence 635/667 (AID 1075).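 Further: score combines 667 nm spot fluorescence with signal to noise.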 The conditions noted are these: NRG1 binding, 635 nm fluorescence, higher = more signal.
Sequence of Pro-neuregulin-1, membrane-bound isoform (Homo sapiens) (Q02297 whole entry, looked up, the tested form may be a part, canonical isoform): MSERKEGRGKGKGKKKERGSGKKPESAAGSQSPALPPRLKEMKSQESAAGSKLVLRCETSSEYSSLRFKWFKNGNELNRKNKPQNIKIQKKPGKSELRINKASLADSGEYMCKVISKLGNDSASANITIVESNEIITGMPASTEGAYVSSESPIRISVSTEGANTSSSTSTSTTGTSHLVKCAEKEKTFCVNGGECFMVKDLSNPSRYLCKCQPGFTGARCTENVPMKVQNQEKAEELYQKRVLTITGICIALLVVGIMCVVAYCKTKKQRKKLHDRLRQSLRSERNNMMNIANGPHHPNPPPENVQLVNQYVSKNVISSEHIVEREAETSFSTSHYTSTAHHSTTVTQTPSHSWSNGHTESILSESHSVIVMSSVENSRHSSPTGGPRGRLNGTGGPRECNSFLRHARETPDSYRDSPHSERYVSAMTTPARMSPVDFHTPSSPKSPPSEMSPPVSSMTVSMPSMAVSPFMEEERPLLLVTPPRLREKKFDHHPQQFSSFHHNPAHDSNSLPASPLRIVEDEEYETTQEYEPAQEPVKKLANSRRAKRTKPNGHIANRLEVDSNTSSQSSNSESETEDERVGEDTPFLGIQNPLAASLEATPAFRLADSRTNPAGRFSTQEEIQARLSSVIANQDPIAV
Test [7] deals with Neuregulin-1 EGF-like domain. Put plainly: binders of neuregulin-1 EGF-like domain, primary screen, biochemical, small-molecule microarray, 635 nm fluorescence (AID 1081).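 Further: binding of the protein to compounds printed on small-molecule microarray slides.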 To be noted: small-molecule microarray binding, higher = more signal.
The nature of test [8]: FRG1 promoter luciferase signal modulators, primary screen, FRG1 inhibition for FSHD, cell-based, C2C12 myotubes, firefly/Renilla luciferase, luminescence (AID 1084). The conditions noted are these: higher = more signal, called active from +8 up or from −8 down.
Test [9] can be described thus: binders of probe aFST on microarray, primary screen, stem cell growth factor project, biochemical, small-molecule microarray, fluorescence 635/667 (AID 1086).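 Further: score merges 667 nm fluorescence with signal-to-noise of each printed compound spot.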 To be noted: higher = more signal.
The nature of test [10]: binders of probe aHhip on microarray, primary screen, stem cell growth factor project, biochemical, small-molecule microarray, fluorescence 635/667 (AID 1087).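 Further: score merges spot fluorescence at 667nm with spot signal to noise ratio.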 The conditions noted are these: higher = more signal.
Test [11] concerns PRMT1 (protein arginine N-methyltransferase 1). Put plainly: PRMT1 binders on small-molecule microarrays, primary screen, biochemical, small-molecule microarray, 635 nm fluorescence (AID 1088).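 Further: binding of Prmt1 protein to compounds spotted on small-molecule microarray slides.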 To be noted: small-molecule microarray binding, higher = more signal.
Test [12] in a line: yeast growth modulation, basal conditions, primary screen, YJM789 clinical isolate, OD600, 24 h (AID 1089).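 Further: growth of clinical yeast isolate S. cerevisiae YJM 789 seeded 1000 cells per well; test concentration not given here.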 To be noted: S. cerevisiae YJM789 growth, higher = more signal, called active from +8 up or from −8 down.
Test [13] can be described thus: fission yeast growth modulation, primary screen, strain 972, OD600, 24 h, no modulator (AID 1090).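 Further: basal condition with compound alone and no growth modifier present; test concentration not given here.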 To be noted: S. pombe 972 growth, higher = more signal, called active from +8 up or from −8 down.
Test [14] in a line: S. cerevisiae growth modulation with rapamycin, primary screen, strain BY4716, OD600, 96 h (AID 1091). Further: test concentration not given here. To be noted: higher = more signal, called active from +8 up or from −8 down.
Test [15] deals with Torsin-1A-interacting protein 2 (Homo sapiens) (UniProt Q8NFQ8). Description: LULL1 binders on small-molecule microarray, primary screen, cell lysate, human LULL1 lysate, 635/667 nm fluorescence (AID 1092).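 Further: probe is lysate of COS7 cells overexpressing human LULL1; score merges per-feature 667 nm fluorescence with signal-to-noise.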 The conditions noted are these: hLULL1 lysate binding, 635 nm fluorescence, higher = more signal.
Sequence of Torsin-1A-interacting protein 2 (Homo sapiens) (Q8NFQ8 whole entry, looked up): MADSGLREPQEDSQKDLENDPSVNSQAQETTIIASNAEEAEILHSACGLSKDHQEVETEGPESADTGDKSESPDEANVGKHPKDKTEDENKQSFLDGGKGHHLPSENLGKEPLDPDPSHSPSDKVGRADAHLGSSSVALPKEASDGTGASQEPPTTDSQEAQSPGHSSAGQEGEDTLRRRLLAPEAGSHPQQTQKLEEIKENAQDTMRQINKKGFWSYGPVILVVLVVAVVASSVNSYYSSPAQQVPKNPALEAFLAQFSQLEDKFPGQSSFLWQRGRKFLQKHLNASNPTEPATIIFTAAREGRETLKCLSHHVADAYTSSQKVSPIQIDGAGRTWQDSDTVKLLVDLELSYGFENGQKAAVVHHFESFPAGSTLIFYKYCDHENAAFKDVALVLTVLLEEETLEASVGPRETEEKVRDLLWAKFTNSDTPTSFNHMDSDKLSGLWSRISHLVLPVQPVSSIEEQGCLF
A short description of test [16]: E. coli growth modulation, two-sided OD650, primary screen, E. coli filamentation project, strain DRC41, 24 h (AID 1093).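 Further: MC1000 strain lacking acrAB efflux and sulA so SOS filamentation is blocked; test concentration not given here.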 The conditions noted are these: OD650, 24 h, higher = more signal, called active from +8 up or from −8 down.
The nature of test [17]: small-molecule microarray binders of probe aLefty2, primary screen, biochemical, biotinylated probe, 635/667 nm fluorescence (AID 1094).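 Further: score merges spot fluorescence near 667 nm with spot signal-to-noise ratio.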 To be noted: higher = more signal.
Test [18] deals with Noggin (protein binding on small-molecule microarray). Put plainly: Noggin binders on small-molecule microarray, primary screen, biochemical, 635/667 nm fluorescence (AID 1095).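 Further: score merges 667 nm feature fluorescence with signal to noise over triplicate slides.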 To be noted: 635 nm fluorescence, higher = more signal.
The target of test [19] is Neurogenic locus notch homolog protein 3 (Homo sapiens) (UniProt Q9UM47). Description: NOTCH3 binders on small-molecule microarray, primary screen, biochemical, 635/667 nm fluorescence (AID 1096). To be noted: NOTCH3 binding, 635 nm fluorescence, higher = more signal.
Sequence of Neurogenic locus notch homolog protein 3 (Homo sapiens) (Q9UM47 whole entry, looked up): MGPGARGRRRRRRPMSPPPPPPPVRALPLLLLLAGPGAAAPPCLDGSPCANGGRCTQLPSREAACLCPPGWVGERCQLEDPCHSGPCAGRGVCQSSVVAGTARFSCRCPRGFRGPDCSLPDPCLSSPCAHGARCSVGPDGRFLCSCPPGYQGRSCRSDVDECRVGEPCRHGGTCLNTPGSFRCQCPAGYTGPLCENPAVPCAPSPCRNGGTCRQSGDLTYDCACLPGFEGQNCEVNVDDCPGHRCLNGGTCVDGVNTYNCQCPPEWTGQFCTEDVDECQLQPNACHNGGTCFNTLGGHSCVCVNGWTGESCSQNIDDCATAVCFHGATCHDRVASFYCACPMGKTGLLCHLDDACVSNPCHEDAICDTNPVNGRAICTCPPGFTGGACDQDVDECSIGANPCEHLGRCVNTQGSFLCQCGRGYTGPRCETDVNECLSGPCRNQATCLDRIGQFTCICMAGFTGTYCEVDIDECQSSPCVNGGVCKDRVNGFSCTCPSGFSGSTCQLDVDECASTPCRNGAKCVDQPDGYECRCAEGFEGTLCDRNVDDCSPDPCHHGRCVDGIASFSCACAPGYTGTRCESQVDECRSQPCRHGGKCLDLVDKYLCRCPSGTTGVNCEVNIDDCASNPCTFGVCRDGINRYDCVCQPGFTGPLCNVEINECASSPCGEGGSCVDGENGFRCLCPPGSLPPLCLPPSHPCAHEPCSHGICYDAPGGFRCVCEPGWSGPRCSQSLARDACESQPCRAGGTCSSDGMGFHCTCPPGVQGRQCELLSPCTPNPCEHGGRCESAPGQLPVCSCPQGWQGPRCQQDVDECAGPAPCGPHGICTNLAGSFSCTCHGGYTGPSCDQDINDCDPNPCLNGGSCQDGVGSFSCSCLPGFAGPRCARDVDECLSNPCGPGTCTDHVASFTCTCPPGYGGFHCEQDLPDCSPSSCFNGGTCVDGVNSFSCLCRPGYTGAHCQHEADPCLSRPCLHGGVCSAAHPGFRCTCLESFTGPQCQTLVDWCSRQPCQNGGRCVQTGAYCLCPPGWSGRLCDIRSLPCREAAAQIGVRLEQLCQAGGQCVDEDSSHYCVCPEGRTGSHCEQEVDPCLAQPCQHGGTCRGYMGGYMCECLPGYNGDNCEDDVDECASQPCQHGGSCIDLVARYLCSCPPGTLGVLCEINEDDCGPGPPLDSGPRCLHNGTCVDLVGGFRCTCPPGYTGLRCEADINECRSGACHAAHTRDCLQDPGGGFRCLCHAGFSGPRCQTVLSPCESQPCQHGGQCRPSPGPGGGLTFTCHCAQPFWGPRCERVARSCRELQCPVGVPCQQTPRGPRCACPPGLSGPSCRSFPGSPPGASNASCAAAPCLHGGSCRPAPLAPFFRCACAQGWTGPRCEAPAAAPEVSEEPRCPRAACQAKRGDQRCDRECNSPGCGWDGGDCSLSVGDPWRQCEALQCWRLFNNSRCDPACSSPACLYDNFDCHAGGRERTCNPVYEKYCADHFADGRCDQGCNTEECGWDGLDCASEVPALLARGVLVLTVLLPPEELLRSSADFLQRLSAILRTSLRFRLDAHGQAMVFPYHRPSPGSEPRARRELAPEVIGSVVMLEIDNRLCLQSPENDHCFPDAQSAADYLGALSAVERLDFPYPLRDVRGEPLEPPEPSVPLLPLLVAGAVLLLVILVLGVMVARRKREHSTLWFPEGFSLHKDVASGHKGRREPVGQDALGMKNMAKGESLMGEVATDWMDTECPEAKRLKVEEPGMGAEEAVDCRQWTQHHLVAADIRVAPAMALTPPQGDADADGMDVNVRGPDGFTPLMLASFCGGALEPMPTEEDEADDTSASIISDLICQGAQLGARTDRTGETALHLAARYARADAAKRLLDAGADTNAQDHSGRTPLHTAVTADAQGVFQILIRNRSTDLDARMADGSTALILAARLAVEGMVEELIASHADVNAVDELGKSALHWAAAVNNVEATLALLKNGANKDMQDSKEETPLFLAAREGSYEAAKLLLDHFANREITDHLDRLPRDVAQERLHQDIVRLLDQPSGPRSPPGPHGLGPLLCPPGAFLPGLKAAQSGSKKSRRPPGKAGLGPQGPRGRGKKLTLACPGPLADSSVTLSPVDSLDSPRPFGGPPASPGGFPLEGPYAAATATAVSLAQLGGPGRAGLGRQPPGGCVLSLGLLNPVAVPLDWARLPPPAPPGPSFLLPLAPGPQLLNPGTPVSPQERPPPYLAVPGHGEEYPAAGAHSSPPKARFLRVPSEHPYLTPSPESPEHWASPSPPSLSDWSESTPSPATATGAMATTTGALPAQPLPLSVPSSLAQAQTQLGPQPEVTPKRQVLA
The nature of test [20]: small-molecule microarray binders of probe aEGFR, primary screen, biochemical, biotinylated probe, 635/667 nm fluorescence (AID 1097).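 Further: probe is a biotinylated anti-EGFR antibody binding compounds printed on slides; score combines fluorescence near 667 nm and signal to noise of each spot.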 To be noted: higher = more signal.

For `Oc1ccc2cc[n+](Cc3sc4ccccc4c3Cl)cc2c1`, the composite z-score in test [1] is 0.997; in test [2] it was -0.466; in test [3] it was -0.0976; in test [4], -0.299; in [5] it was -0.308; in [6] it was -0.159. Further, the composite z-score in [7] came to 1.64; in test [9] it was 0.031; in [10], 0.16; in [11], 0.599; in test [15] it was 3.37; in test [17], 0.217. In addition, the composite z-score in test [18] was 0.311; in test [19], 0.207; in test [20] it was -0.0409. The z-score in test [8] is 1.7 (inactive); in [12], 0.0335 (inactive); in test [13] it was -1.43 (inactive); in [14], 2.3 (inactive); in test [16], -1.82 (inactive).

For the molecule `CC(C)CNC(=O)[C@@]1(Cc2ccccc2I)c2ccccc2C(=O)N(C2CCCCC2)[C@H]1c1ccc(CO)cc1`, the composite z-score in test [1] came out at 0.654; in test [2], 1.26; in test [3] it was 0.162; in [4] it was 0.685; in test [5], 0.142; in test [6] it was 0.925. For the same molecule, the composite z-score in test [7] came out at 1.05; in [9], 0.481; in test [10] it was 0.702; in test [11], 1.57; in test [15], 1.28; in test [17] it was 0.164. Further, the composite z-score in test [18] was -0.235; in [19] it was 0.497; in test [20] it was 0.0066. Further, the z-score was -3.41 (inactive) in test [8]; -1.32 (inactive) in test [12]; -0.597 (inactive) in test [13]; 0.153 (inactive) in test [14]; -0.518 (inactive) in [16].

As for `CO[C@H]1O[C@H](CO)[C@@H](OC(=O)Nc2cccc(F)c2)[C@H](OC(=O)Nc2ccccc2)[C@@H]1OC(=O)Nc1ccccc1`, the composite z-score in [1] was -0.139; in test [2], 0.995; in test [3] it was 0.185; in test [4], 1.17; in test [5], 1.51; in test [6], 1.51. Also, the composite z-score in [7] is 1.19; in test [9] it was 0.7; in test [10], -0.137; in test [11], 1.53; in [15], 3.12; in [17], 0.182. Also, the figures for the composite z-score in [18], in test [19] and in [20] were 0.286, 1.09 and 0.181, respectively. Besides, the z-score in test [8] is 1.17 (inactive); in [12] it was 0.347 (inactive); in test [13] it was 1.32 (inactive); in test [14] it was 14.4 (active); in [16], -0.621 (inactive).

With `Cc1ccccc1C(O)C1C=CC2C(=O)N(c3ccccc3)C(=O)C2N1Nc1ccc(C(C)C)cc1` (stereo not given), the composite z-score in test [1] was -0.0476; in [2], -0.0455; in [3], 0.0536; in test [4], 0.82; in [5] it was 1.5; in test [6], 1.27. The composite z-score was 0.592 in test [7]; 1.41 in test [9]; 0.142 in [10]; 1.13 in [11]; 2.3 in test [15]; -0.0675 in test [17]. The composite z-score in test [18] was -0.0693; in test [19], 1.07; in test [20], 0.0461. For the same molecule, the z-score is -0.729 (inactive) in [8]; 1.38 (inactive) in test [12]; 0.0135 (inactive) in [13]; 0.798 (inactive) in [14]; -1.89 (inactive) in test [16].

Consider `O=C1O[C@@H](c2ccccc2)[C@@H](c2ccccc2)N2[C@@H](c3ccccc3OCCO)[C@]3(C(=O)Nc4ccccc43)[C@@H](C(=O)Nc3nc4ccccc4s3)[C@H]12`, for which the composite z-score in test [1] came out at 0.0741; in test [2], 0.581; in test [3] it was 0.0566; in test [4], 0.841; in test [5], 1.15; in [6], 2.01. The composite z-score in test [7] is 1.26; in test [9] it was 0.247; in test [10], -0.329; in [11] it was 1.53; in [15], 3.22; in [17] it was -0.215. The composite z-score in test [18] was 1.53; in test [19], 1.04; in [20], 0.148. For the same molecule, the z-score was -1.26 (inactive) in test [8]; 1.13 (inactive) in test [12]; -0.205 (inactive) in test [13]; 2.85 (inactive) in test [14]; 1.26 (inactive) in test [16].

Take `[N-]=[N+]=Nc1ccccc1[C@@H]1OC(c2ccc(OCCCO)cc2)=N[C@]1(Cc1ccccc1)C(=O)N1CCOCC1`: the composite z-score came out at 0.324 in test [1]; 0.0788 in [2]; 0.14 in test [3]; 0.781 in test [4]; 1.55 in test [5]; 1.26 in test [6]. For the same molecule, the composite z-score in test [7] is 1.2; in [9], 0.802; in [10] it was 0.0053; in [11], 1.56; in test [15], 3.22; in [17], 0.225. The composite z-score in test [18] came out at 0.328; in [19] it was 1.1; in test [20], 0.276. Also, the z-score in test [8] is -1.5 (inactive); in [12], 0.785 (inactive); in test [13], -1.26 (inactive); in [14], 1.85 (inactive); in [16], 0.301 (inactive).
